PubChem BioAssay

Experiment: E. coli growth modulation, two-sided OD650, primary screen, E. coli filamentation project, strain DRC41, 24 h (AID 1093);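 note: MC1000 strain lacking acrAB efflux and sulA so SOS filamentation is blocked; test concentration not given here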
Details: OD650, 24 h, higher = more signal, called active from +8 up or from −8 down

z-score, inactive:
CO[C@@H]1COC(=O)CC=C[C@@H](C)[C@H](OC)COC(=O)CC=C[C@H]1C 0.162, O=C1O[C@H](c2ccccc2)[C@H](c2ccccc2)N2[C@H]1[C@@H](C(=O)Nc1nc3ccccc3s1)[C@]1(C(=O)Nc3ccc(C#CC4(O)CCCCCC4)cc31)[C@H]2c1ccc(O)cc1 -0.616, O=C1O[C@@H](c2ccccc2)[C@@H](c2ccccc2)N2[C@@H](c3ccccc3OCCO)[C@]3(C(=O)Nc4ccc(C#CC5=CCCCC5)cc43)[C@@H](C(=O)O)[C@H]12 2.04, O=C1O[C@@H](c2ccccc2)[C@@H](c2ccccc2)N2[C@@H](c3ccc(O)cc3)[C@]3(C(=O)Nc4ccccc43)[C@@H](C(=O)N3CCN(c4ncccn4)CC3)[C@H]12 3.16, C[N+](C)(C)CCCCNC(=O)[C@@H]1C[C@@H]2C(=O)N3CCC[C@H]3C(=O)N2[C@@H]1c1cccc(OCCO)c1 1.54, C=CC[C@@]1(C(=O)N2CCOCC2)N=C(c2ccc(OCCCO)cc2)O[C@@H]1c1ccccc1 1.33, CCC#CCN(Cc1ccccc1Br)[C@H](/C=C/c1ccccc1)[C@@H](O)Cc1ccccc1 0.567, O=C(NCc1ccccc1)c1ccc(Br)cc1[N+](=O)[O-] 0.768, CC(C)N1CC=CC23O[C@@H]4/C=C\CCCOC(=O)C4[C@H]2C(=O)N(CCCCCO)[C@@H]3C1=O (stereo partly specified) 1.67, O=C1OCC=C[C@H]2OC34C=CCN(Cc5ccccc5)C(=O)[C@H]3N(CCO)C(=O)[C@@H]4[C@@H]12 (stereo partly specified) 2.13, O=C1O[C@H](c2ccccc2)[C@H](c2ccccc2)N2[C@H]1[C@@H](C(=O)NC[C@H](O)c1ccccc1)[C@]1(C(=O)Nc3ccc(C#CC4=CCCCC4)cc31)[C@H]2c1ccc(OCCO)cc1 -0.422, COc1ccc(-c2ccccc2[C@@H]2N[C@H](C(=O)O)CC[C@H]2C)cc1 0.189, CCOC(=O)C[C@H]1[C@H](OC(=O)c2cc3ccccc3oc2=O)[C@@H](NC(=O)C2CCCCC2)c2cc(OCCCO)ccc2N1C(=O)c1ccc2ccccc2n1 -0.865, NC(=O)NCC#Cc1ccc2c(c1)[C@]1(C(=O)N2)[C@H](C(=O)N2CCCCCCC2)[C@H]2C(=O)O[C@H](c3ccccc3)[C@H](c3ccccc3)N2[C@@H]1c1ccccc1OCCO 1.82, Cc1ccc(N2C(=O)c3ccccc3[C@@H](C(=O)NCc3ccccc3)[C@@H]2c2ccc(CO)cc2)nc1 1.29, COC(=O)C(CC#Cc1ccc2c(c1)[C@]1(C(=O)N2)[C@H](C(=O)N2CCCCCCC2)[C@H]2C(=O)O[C@H](c3ccccc3)[C@H](c3ccccc3)N2[C@@H]1c1ccc(O)cc1)C(=O)OC 0.904, COc1ccc([Si](C)(C)[C@@H]2[C@@H](CCO)O[C@]3(C(=O)N(Cc4ccc(NC(=O)[C@H](C)O)cc4)c4ccccc43)[C@H]2C)cc1 1.78, C=CCNC(=O)[C@@H]1[C@H]2C(=O)O[C@H](c3ccccc3)[C@H](c3ccccc3)N2[C@H](c2ccc(OCCO)cc2)[C@@]12C(=O)N(C(=O)OCCOC)c1ccc(C#CC3(O)CCCCCC3)cc12 2.89, CC1CC/C=C\[C@H]2OC34C=CCN(Cn5nnc6ccccc65)C(=O)[C@H]3N(C(C)CO)C(=O)[C@@H]4C2C(=O)O1 (stereo partly specified) -0.224, COc1ccc([Si](C)(C)[C@H]2[C@H](CC(=O)N(CCO)Cc3ccccc3)O[C@@]3(C(=O)N(C)c4ccccc43)[C@@H]2C)cc1 1.41, CO[C@H]1COC(=O)[C@H](CCSC)NC(=O)CC=C[C@@H](C)COC(=O)[C@@H](OCc2ccccc2)C=C[C@@H]1C 0.109, C=CCOC(=O)[C@@H]1[C@H]2C(=O)O[C@H](c3ccccc3)[C@H](c3ccccc3)N2[C@H](c2ccc(OCCOC(=O)[C@H]3C[C@H]4C(=O)N[C@@H](CCCCNC(C)=O)C(=O)N4[C@H]3c3ccc(O)cc3)cc2)[C@@]12C(=O)Nc1ccc(I)cc12 -0.428, O=[N+]([O-])c1ccc(C[n+]2ccc3ccc(O)cc3c2)o1 -2.03, COCCOC(=O)N1C(=O)[C@@]2(c3cc(C#CC4=CCCCC4)ccc31)[C@H](C(=O)NC[C@H](O)c1ccccc1)[C@H]1C(=O)O[C@H](c3ccccc3)[C@H](c3ccccc3)N1[C@@H]2c1ccccc1OCCO -0.0963, CCOC(=O)C1=CC[C@@H](c2ccc(-c3ccc(OCc4ccccc4)cc3)c(OC)c2)N(S(=O)(=O)c2ccc(C)cc2)[C@H]1c1ccccc1 -0.0642, COC(=O)[C@@]1(Cc2ccc(OC)cc2)[C@H]2c3cc(C(=O)N(C)C)n(Cc4ccc(C)c(F)c4F)c3C[C@H]2CN1C(=O)c1ccccc1 -0.716, CCCC=C(CCC)[C@@H](NS(=O)(=O)c1ccc(-c2ccccc2)cc1)c1ccc(C(=O)OC)cc1 -1.9, CCOC(=O)[C@H]1C/C=C/C[C@H](C(=O)OCC)C(=O)O[C@H]2[C@@H](OC)O[C@H](CO)[C@@H](OC(=O)Nc3ccc(Br)cc3)[C@@H]2OC1=O 2.91, C=C[C@H](OC)[C@@H](OC(=O)Nc1ccc(SC)cc1)c1ccc(O)c(F)c1 1.48, COCCOC(=O)N1C(=O)[C@@]2(c3cc(C#CCNC(N)=O)ccc31)[C@H](c1ccc(OCCO)cc1)N1[C@H](c3ccccc3)[C@H](c3ccccc3)OC(=O)[C@H]1[C@@H]2C(=O)N1CCCCCCC1 2.27, CN(C)c1ccc(C(O)C2C=CC3C(=O)NC(=O)C3N2Nc2ccc(Cl)cc2Cl)cc1 (stereo unspecified) -0.617, COCCOC(=O)N1C(=O)[C@@]2(c3cc(C#CCC(C(=O)OC)C(=O)OC)ccc31)[C@H](C(=O)N1CCN(c3ncccn3)CC1)[C@H]1C(=O)O[C@H](c3ccccc3)[C@H](c3ccccc3)N1[C@@H]2c1ccc(O)cc1 3.19, COCCOC(=O)N1C(=O)[C@@]2(c3ccccc31)[C@H](C(=O)N1CCc3cc(OC)c(OC)cc3C1)[C@H]1C(=O)O[C@H](c3ccccc3)[C@H](c3ccccc3)N1[C@@H]2c1ccccc1OCCO 2.8, CC(C)=C1C(=O)C(c2ccccc2)=C2CN3C(=O)N(CCc4ccccc4)C(=O)[C@]3(Cc3ccccc3)[C@H]21 -0.901, CO[C@H]1COC(=O)CC=C[C@H](C)COC(=O)[C@@H](OCc2ccccc2)C=C[C@@H]1C 0.0129, [N-]=[N+]=NCc1ccccc1C[C@@]1(C(=O)N2CCOCC2)N=C(c2ccc(OCCCO)cc2)O[C@@H]1c1ccccc1N=[N+]=[N-] 0.282
